From PubChem BioAssay AID602182 (The Scripps Research Institute Molecular Screening Center, 2012) come the findings set out here.

For orientation: IC50 means the midpoint of a concentration-inhibition curve.

SMILES strings stand for the structures. The list shows a part of the results. A number with no mark means an inactive call. No rule for the calls is given here.

The assay in a line: quenching of GFP signal – biochemical, fluorescence, artefact control for Rin1-Abl interaction inhibitor project, dose response (AID 602182).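 Also: ABL1-eGFP fusion protein alone without its RIN1 binding partner.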 Particulars: GFP fluorescence interference/quenching counterscreen.
Take `CCOC(=O)N1CCN(C(=O)C2CCN(c3ncnc4c3sc3cccc(F)c34)CC2)CC1`: the IC50 is over 67.6 µM.

On to `C=CCn1c2ccccc2c2nnc(SCc3[nH]c(=O)[nH]c3C(=O)CCCCC(=O)OCC)nc21`, for which the IC50 was over 67.5 µM.

As for `CN(C(=O)c1ccc(NC(=O)Cc2cccc(NC(=O)C3CCN(C(=O)c4ccccc4)CC3)c2)cc1)C1CC1`, the IC50 is over 67.6 µM.

In the case of `Nc1cc(=O)c2[nH]cnc2[nH]1`, the IC50 was over 67.7 µM.

As for `Cc1ccccc1CN1C[C@@H]2C[C@@H](c3ccc4nsnc4c3)N3CCC[C@@]23C1=O`, the IC50 was over 67.5 µM.

In the case of `CC(OC(=O)c1ccccc1NCCO)C(=O)Nc1ccnn1C(C)C` (stereo not drawn), the IC50 was over 67.5 µM.

As for `C[C@@H]1CN([C@H](C)CO)S(=O)(=O)c2ccc(C#C[C@@H](C)O)cc2O[C@@H]1CN(C)Cc1ccc(-c2ccccc2)cc1`, the IC50 is over 67.5 µM.

Regarding `CN(Cc1c(F)cccc1Cl)C(=O)CNC(=O)c1ccc2c(c1)OCO2`, the IC50 is over 67.6 µM.
